Hits are enriched below; roughly 2.4% of the tested compounds scored in any of these assays.
D2 antag = HTS Assay for Allosteric Antagonists of the Human D2 Dopamine Receptor: Primary Screen for Antagonists. HEK293 TREx D2 cells, calcium flux, dopamine EC80. inhibition, % at 10 µM. 340,000 tested, 2% active. AID 485344, 2010; in the data active = inhibition above about 30%; inactive = below that, where a call was filed; also: 0% is about no effect
Target sequence (P14416 whole entry, looked up): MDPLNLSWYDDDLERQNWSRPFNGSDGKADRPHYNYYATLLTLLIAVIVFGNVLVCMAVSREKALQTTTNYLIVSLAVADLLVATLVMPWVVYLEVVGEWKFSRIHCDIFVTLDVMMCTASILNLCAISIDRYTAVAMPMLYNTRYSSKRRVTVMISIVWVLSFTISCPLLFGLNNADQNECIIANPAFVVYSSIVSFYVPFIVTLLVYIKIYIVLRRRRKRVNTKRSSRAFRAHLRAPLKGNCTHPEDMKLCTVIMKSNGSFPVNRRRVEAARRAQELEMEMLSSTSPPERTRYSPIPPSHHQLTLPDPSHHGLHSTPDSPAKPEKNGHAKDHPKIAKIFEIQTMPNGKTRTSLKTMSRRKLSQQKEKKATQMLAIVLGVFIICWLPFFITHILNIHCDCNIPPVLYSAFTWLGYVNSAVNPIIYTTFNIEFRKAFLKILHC
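In this primary screen, negative modulation is detected by tracking calcium flux after an EC80 dopamine challenge in inducible HEK293 T-REx D2 cells preexposed to test compound for 180 s.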
D2 PAM-1 = HTS Assay for Positive Allosteric Modulators of the Human D2 Dopamine Receptor: Primary Screen for Potentiators; potentiation, % at 10 µM; D(2) dopamine receptor (Homo sapiens), P14416; 340,000 tested, 0.34% active; HEK293 T-REx D2, calcium flux, EC20 dopamine potentiation;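 active = potentiation over 3 SD above the plate norm, cut at about 30% in these data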; also: 0% is about no effect
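Potentiation of an EC20 dopamine calcium response measured kinetically over 180 s, after a preceding 180 s compound-only read flagging agonists. Cells: inducible Hek293 Trex D2 line, 4000/well, cultured overnight at 30 C before dye loading.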
D2 ag-1 = HTS Assay for Allosteric Agonists of the Human D2 Dopamine Receptor: Primary Screen for Agonists. 340,000 tested, 0.53% active. HEK293 T-REx D2 cells, calcium flux agonist mode. activation, % at 2 µM. D(2) dopamine receptor (Homo sapiens), P14416;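 active = activation over 3 SD above normal in the single-dose calcium agonist read, cut at about 30% in these data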; also: 0% is about no effect
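Agonism scored from kinetic calcium signal (1 read/sec, 180 s) following compound pin transfer, after a 10 s baseline. Cells: HEK293 Trex line expressing inducible D2 receptor coupled to calcium, dye-loaded after overnight culture at 30 C.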
D2 PAM-2 = Beta-Arrestin HTS for Positive Allosteric Modulators of the Human D2 Dopamine Receptor: Potentiators; AID 624464, 2012; 360,000 tested, 0.23% active; DiscoveRx D2 beta-arrestin cells, luminescence, 90 min; 100% = 57 uM dopamine signal; D(2) dopamine receptor (Homo sapiens), P14416; potentiation, % (no concentration beside the values); in the data active = potentiation above about 50%
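PathHunter beta-arrestin assay in DiscoveRx D2 cells. Compounds were added with an EC20 of dopamine (50 nM final) for 90 min at 37 deg C. Luminescence was read 1 h after detection reagent, with 57 uM dopamine as the EC100 control.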
D2 ag-2 = Beta-Arrestin HTS for Positive Allosteric Modulators of the Human D2 Dopamine Receptor: Agonists. D(2) dopamine receptor (Homo sapiens), P14416. DiscoveRx PathHunter D2 beta-arrestin, luminescence, 90 min; 100% = 57 uM dopamine signal. activation, % (test concentration not listed). 360,000 tested, 0.084% active; in the data active = activation above about 40%
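DiscoveRx PathHunter D2 beta-arrestin cells (2,100/well) attached overnight, then compound-stimulated 90 min at 37 C in HBSS/10 mM HEPES/0.1% Tween-20 buffer; beta-galactosidase complementation read by luminescence after 1 h at ambient temperature. Dopamine 57 uM final (EC100) as control.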
* = called active by the depositor; . = no result given.

SMILES | D2 antag | D2 PAM-1 | D2 ag-1 | D2 PAM-2 | D2 ag-2
O=C(NC1CC2CCCC(C1)N2Cc1ccccc1)c1cccc(Cl)c1 (configuration not stated) | 90* | -38 | -1 | -16 | 0
CCCCCCOC(=O)c1ccc(OC(=O)c2cccnc2)cc1 | -27 | 3 | 1 | -15 | -4
Cc1ccc(SCCOCCN2CC(C)OC(C)C2)cc1 (configuration not stated) | 20 | 21 | 0 | -23 | -2
c1ccc(Cc2nnc3n2CCCCC3)cc1 | -7 | -4 | 0 | -14 | -1
O=C(NCC1OCCc2ccccc21)c1cc(COc2ccc(F)cc2Cl)on1 (configuration not stated) | 50* | -10 | 1 | -9 | -3
COc1cc(NC(=O)CN(C)S(=O)(=O)c2ccc3[nH]c4c(c3c2)CCCC4)cc(OC)c1OC | . | -8 | -1 | . | .
O=C(COC(=O)/C=C/c1ccc(Cl)cc1)Nc1ccccc1 | -2 | 41* | 0 | -7 | -2
CC(=O)Nc1ccc(Nc2c3c4c(cccc4n(C)c2=O)C(=O)c2ccccc2-3)cc1 | 3 | 14 | 8 | -5 | -3
Cc1ccc(NC(=O)C2CCCN(S(=O)(=O)c3c(C)noc3/C=C/N(C)C)C2)c(C)c1 (configuration not stated) | 17 | -3 | 0 | -17 | -1
NCCCCCc1nnc(SCc2ccc(F)cc2)o1 | . | -7 | 0 | . | .
CCC(=O)N1c2nc(-c3ccco3)nn2C2(CCCCC2)[C@@H]2CCCC[C@@H]21 | . | 7 | -2 | . | .
COc1ccc(Cl)cc1NC(=O)CN(C)C(=O)c1cn(-c2ccccc2)nc1-c1cccnc1 | 44* | -11 | -1 | -36 | -4
OC(COc1ccccc1)CN1CCN(c2ccccc2)CC1 (configuration not stated) | . | . | . | -43 | 2
CN(C)CCC=C1c2ccccc2C=Cc2ccccc21 | 49* | -17 | 0 | -28 | 5
Nc1c2c(nc3ccn(-c4ccccc4)c(=O)c13)CCCCC2 | 6 | -11 | 1 | -16 | -1
O=C(Cc1ccccc1)N/N=C/c1ccccc1Cl | 31* | 1 | -1 | -12 | -4
CCn1cc(CN2CCC(n3nccc3NC(=O)c3ccccc3OC)CC2)cn1 | 21 | -11 | -1 | -10 | -2
COc1ccc(CNC(=O)CCNS(=O)(=O)c2cc(Br)cnc2N)cc1 | -5 | 46* | 0 | -5 | -3
O=C(NCCc1ccccc1)c1ccc(CS(=O)(=O)c2ccc(Br)cc2)o1 | -8 | -1 | 0 | -15 | -3
CCC(C)NC(=O)c1ccccc1NC(=O)C1CCN(S(=O)(=O)Cc2ccccc2)CC1 (configuration not stated) | . | 2 | 3 | . | .
CCN(CC)CCN(C(=O)c1ccc2c(c1)CCCC2)c1nc2ccc(F)cc2s1 | 17 | -16 | -1 | -18 | 2
CC(C)(C)c1ccc2c(c1)OCC(C(=O)O)O2 (configuration not stated) | . | 113* | . | 2 | -4
Cc1ccc(-c2noc(CCC(=O)NCCCN3CCN(c4ccc(F)cc4)CC3)n2)cc1 | 61* | -19 | 0 | -12 | 0
Cc1cc(C)cc(NC(=O)CCc2c(C)nc3c(c2C)c(=O)n(C)c(=O)n3C)c1 | . | 4 | -1 | . | .
OC(CN1CCN(c2cccc(Cl)c2)CC1)c1ccccc1 (configuration not stated) | 53* | -13 | 10 | -28 | 3
